According to PubChem BioAssay (Tox21):
Records with an inconclusive call do not appear. A call without a number means that no potency is given here. The source made the active and inactive calls. Calls come from the whole dose curve.

Target: Beta-2 adrenergic receptor (Homo sapiens) (UniProt P07550)
Experiment: Adrenergic beta2 receptor (ADRB2) small molecule agonists, cell-based qHTS assay (AID 1963593);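 note: CHO cells stably overexpressing human ADRB2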
Conditions: CHO-ADRB2 cells, cAMP HTRF, 30 min; series mostly up to 92.4 µM
Procedure, shortened: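 CHO cells stably over-expressing ADRB2 were plated overnight at 37C, then dosed with compounds plus a stimulation mix containing 100uM IBMX and 25uM Ro-20-1724 for 0.5hr at room temperature. cAMP was measured by HTRF competition, 1hr.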

Beta-2 adrenergic receptor (Homo sapiens), sequence (P07550 whole entry, looked up): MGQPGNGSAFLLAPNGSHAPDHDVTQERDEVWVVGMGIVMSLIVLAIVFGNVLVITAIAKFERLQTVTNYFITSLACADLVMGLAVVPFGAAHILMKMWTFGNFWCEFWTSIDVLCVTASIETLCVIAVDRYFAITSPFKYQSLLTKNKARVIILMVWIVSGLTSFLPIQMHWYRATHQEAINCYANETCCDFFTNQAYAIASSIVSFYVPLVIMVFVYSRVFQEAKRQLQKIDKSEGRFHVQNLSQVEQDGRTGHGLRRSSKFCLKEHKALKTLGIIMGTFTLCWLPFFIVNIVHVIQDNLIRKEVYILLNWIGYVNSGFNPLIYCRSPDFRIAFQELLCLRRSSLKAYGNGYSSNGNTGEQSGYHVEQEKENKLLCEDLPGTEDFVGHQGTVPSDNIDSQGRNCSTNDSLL

Structure (SMILES) | Potency
CCCCCCO | inactive
Nc1ccc(S(=O)(=O)Nc2cnc3ccccc3n2)cc1 | inactive
CCCN(CCC)S(=O)(=O)c1ccc(C(=O)O)cc1 | inactive
CCCCCCCCCCCCOC(=O)c1cc(O)c(O)c(O)c1 | inactive
Cc1cc(=O)oc2cc(O)ccc12 | inactive
CN(C)C=O | inactive
O=C1c2c(O)cccc2Cc2cccc(O)c21 | inactive
C=CC(C)CCCC(C)(C)O (stereo not drawn) | inactive
CCCCCCCCC/C=C/CC1CC(=O)OC1=O (stereo not drawn) | inactive
CCc1cccc(CC)c1N | inactive
COC(=O)c1ccccc1 | inactive
CCOC(=O)C(C#N)=C(c1ccccc1)c1ccccc1 | inactive
Clc1ccc(Sc2cc(Cl)c(Cl)cc2Cl)cc1 | inactive
CCCCCCCC=O | inactive
CC(=O)C(C)C | inactive
CCCCCCOCCO | inactive
Cc1cccc(Nc2cc(Cl)nc(SCC(=O)O)n2)c1C | inactive
C=CC(=O)NC(C)(C)CS(=O)(=O)O | inactive
C[Si]1(C)O[Si](C)(C)O[Si](C)(C)O[Si](C)(C)O1 | inactive
CN(C)CCN(Cc1cccs1)c1ccccn1 | inactive
O=S1(=O)CC=CC1 | inactive
CC1(C)S[C@@H]2[C@H](NC(=O)COc3ccccc3)C(=O)N2[C@H]1C(=O)O | inactive
Clc1cc(Cl)c(Cl)cc1Cl | inactive
O=Cc1ccccc1O | inactive
CN(C)C | inactive
CCC[C@H](N[C@@H](C)C(=O)N1[C@H](C(=O)O)C[C@@H]2CCCC[C@@H]21)C(=O)OCC | inactive

Structure (SMILES) | Potency
CCCCCCCC(=O)OCC(COC(=O)CCCCCCC)OC(=O)CCCCCCC | inactive
Nc1ncnc2nc[nH]c12 | inactive
COc1cc(OC)c(C(=O)CCCN2CCCC2)c(OC)c1 | inactive
CCCCOCCOCCOC(C)=O | inactive
Cc1c(C(N)=O)cc([N+](=O)[O-])cc1[N+](=O)[O-] | inactive
OC[C@@H](O)[C@@H](O)[C@H](O)[C@H](O)CO | inactive
CC(=O)OC(C)C | inactive
CCOC(=O)/C=C\C(=O)OCC | inactive
O=C(O)c1ccccc1C(=O)O | inactive
CCc1ccc(CCOc2ccc(CC3SC(=O)NC3=O)cc2)nc1 (stereo not drawn) | inactive
O=S(=O)(O)c1ccc2nc(-c3ccccc3)[nH]c2c1 | inactive
C=Cc1cccc(C)c1 | inactive
NCCN1CCNCC1 | inactive
O=C1CCCCCCCCCCC1 | inactive
Cc1[nH]c(=O)c(C#N)cc1-c1ccncc1 | inactive
COC(=O)c1cccnc1 | inactive
CC(=O)c1nccs1 | inactive
CCN1CCCC1=O | inactive
CC(C)(C)C1CCC(O)CC1 (stereo not drawn) | inactive
CN1C(=O)CC[C@H]1c1cccnc1 | inactive
O=CCCCC=O | inactive
O=C(OCc1ccccc1)c1ccc(O)cc1 | inactive
c1ccc2c(c1)ccc1cc3c(ccc4ccccc43)cc12 | inactive
CCCCCCc1ccc(O)cc1O | inactive
CC(C)=CCO | inactive
CC(=O)CCC=C(C)C | inactive

Structure (SMILES) | Potency
C#CCN(C)Cc1ccccc1 | inactive
CCCCOC(=O)c1ccc(N)cc1 | inactive
O=c1[nH]c(=O)n([C@H]2C[C@H](O)[C@@H](CO)O2)cc1Br | inactive
CCCCC(CC)COC(=O)CCCCC(=O)OCC(CC)CCCC (stereo not drawn) | inactive
CC(C)=CCC/C(C)=C/CO | inactive
Nc1ccc(S(=O)(=O)c2ccc(N)cc2)cc1 | inactive
O=C(O)Cc1cccc2ccccc12 | inactive
CC(C)OP(=O)(CP(=O)(OC(C)C)OC(C)C)OC(C)C | inactive
CC(=O)OC(C)(C)C1CC=C(C)CC1 (stereo not drawn) | inactive
O=C(OCc1ccccc1)c1ccccc1O | inactive
Cc1cccc2n[nH]nc12 | inactive
CCCCCC/C=C/CCCCCCCC(=O)O | inactive
CC(=O)OCCC(C)C | inactive
O=C(O)CCCCC(=O)O | inactive
NS(=O)(=O)c1cc2c(cc1Cl)NC=NS2(=O)=O | inactive
COc1ccccc1O | inactive
CC(O)CO (stereo not drawn) | inactive
CC(C)=CCC/C(C)=C\CO | inactive
C=C(C)C(=O)O | inactive
NC(CO)(CO)CO | inactive
CCOC(=O)C1OC1c1ccccc1 (stereo not drawn) | inactive
ClC/C=C/CCl | inactive
CCCCC(CC)COC(=O)/C=C/c1ccc(OC)cc1 (stereo not drawn) | inactive
COc1ccc(C)cc1N | inactive
CCCCOC(=O)COc1ccc(Cl)cc1Cl | inactive
C=CC[N+](C)(C)CC=C | inactive
